Sampled rows, rich in hits. Any-hit rate of the full collection: about 3.5%.
Pf apPOL block: Pf-apPOL DNA polymerase inhibition; Recombinant Pf-apPOL, molecular beacon fluorescence, 1.5 h; inhibition, % at 10 µM; 0.25% of 210,000 active; AID 1794808
mHTT-CaM PPI inh: inhibitors of human mutant huntingtin-calmodulin interaction | P42858 | AlphaScreen His-mHTT/GST-CaM binding, luminescence | inhibition, % at 15 µM | 3.6% of 190,000 active | AID 1671202;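 note: 0% = both proteins with DMSO and 100% = one protein alone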
Target sequence (P42858 whole entry, looked up, stated change not applied): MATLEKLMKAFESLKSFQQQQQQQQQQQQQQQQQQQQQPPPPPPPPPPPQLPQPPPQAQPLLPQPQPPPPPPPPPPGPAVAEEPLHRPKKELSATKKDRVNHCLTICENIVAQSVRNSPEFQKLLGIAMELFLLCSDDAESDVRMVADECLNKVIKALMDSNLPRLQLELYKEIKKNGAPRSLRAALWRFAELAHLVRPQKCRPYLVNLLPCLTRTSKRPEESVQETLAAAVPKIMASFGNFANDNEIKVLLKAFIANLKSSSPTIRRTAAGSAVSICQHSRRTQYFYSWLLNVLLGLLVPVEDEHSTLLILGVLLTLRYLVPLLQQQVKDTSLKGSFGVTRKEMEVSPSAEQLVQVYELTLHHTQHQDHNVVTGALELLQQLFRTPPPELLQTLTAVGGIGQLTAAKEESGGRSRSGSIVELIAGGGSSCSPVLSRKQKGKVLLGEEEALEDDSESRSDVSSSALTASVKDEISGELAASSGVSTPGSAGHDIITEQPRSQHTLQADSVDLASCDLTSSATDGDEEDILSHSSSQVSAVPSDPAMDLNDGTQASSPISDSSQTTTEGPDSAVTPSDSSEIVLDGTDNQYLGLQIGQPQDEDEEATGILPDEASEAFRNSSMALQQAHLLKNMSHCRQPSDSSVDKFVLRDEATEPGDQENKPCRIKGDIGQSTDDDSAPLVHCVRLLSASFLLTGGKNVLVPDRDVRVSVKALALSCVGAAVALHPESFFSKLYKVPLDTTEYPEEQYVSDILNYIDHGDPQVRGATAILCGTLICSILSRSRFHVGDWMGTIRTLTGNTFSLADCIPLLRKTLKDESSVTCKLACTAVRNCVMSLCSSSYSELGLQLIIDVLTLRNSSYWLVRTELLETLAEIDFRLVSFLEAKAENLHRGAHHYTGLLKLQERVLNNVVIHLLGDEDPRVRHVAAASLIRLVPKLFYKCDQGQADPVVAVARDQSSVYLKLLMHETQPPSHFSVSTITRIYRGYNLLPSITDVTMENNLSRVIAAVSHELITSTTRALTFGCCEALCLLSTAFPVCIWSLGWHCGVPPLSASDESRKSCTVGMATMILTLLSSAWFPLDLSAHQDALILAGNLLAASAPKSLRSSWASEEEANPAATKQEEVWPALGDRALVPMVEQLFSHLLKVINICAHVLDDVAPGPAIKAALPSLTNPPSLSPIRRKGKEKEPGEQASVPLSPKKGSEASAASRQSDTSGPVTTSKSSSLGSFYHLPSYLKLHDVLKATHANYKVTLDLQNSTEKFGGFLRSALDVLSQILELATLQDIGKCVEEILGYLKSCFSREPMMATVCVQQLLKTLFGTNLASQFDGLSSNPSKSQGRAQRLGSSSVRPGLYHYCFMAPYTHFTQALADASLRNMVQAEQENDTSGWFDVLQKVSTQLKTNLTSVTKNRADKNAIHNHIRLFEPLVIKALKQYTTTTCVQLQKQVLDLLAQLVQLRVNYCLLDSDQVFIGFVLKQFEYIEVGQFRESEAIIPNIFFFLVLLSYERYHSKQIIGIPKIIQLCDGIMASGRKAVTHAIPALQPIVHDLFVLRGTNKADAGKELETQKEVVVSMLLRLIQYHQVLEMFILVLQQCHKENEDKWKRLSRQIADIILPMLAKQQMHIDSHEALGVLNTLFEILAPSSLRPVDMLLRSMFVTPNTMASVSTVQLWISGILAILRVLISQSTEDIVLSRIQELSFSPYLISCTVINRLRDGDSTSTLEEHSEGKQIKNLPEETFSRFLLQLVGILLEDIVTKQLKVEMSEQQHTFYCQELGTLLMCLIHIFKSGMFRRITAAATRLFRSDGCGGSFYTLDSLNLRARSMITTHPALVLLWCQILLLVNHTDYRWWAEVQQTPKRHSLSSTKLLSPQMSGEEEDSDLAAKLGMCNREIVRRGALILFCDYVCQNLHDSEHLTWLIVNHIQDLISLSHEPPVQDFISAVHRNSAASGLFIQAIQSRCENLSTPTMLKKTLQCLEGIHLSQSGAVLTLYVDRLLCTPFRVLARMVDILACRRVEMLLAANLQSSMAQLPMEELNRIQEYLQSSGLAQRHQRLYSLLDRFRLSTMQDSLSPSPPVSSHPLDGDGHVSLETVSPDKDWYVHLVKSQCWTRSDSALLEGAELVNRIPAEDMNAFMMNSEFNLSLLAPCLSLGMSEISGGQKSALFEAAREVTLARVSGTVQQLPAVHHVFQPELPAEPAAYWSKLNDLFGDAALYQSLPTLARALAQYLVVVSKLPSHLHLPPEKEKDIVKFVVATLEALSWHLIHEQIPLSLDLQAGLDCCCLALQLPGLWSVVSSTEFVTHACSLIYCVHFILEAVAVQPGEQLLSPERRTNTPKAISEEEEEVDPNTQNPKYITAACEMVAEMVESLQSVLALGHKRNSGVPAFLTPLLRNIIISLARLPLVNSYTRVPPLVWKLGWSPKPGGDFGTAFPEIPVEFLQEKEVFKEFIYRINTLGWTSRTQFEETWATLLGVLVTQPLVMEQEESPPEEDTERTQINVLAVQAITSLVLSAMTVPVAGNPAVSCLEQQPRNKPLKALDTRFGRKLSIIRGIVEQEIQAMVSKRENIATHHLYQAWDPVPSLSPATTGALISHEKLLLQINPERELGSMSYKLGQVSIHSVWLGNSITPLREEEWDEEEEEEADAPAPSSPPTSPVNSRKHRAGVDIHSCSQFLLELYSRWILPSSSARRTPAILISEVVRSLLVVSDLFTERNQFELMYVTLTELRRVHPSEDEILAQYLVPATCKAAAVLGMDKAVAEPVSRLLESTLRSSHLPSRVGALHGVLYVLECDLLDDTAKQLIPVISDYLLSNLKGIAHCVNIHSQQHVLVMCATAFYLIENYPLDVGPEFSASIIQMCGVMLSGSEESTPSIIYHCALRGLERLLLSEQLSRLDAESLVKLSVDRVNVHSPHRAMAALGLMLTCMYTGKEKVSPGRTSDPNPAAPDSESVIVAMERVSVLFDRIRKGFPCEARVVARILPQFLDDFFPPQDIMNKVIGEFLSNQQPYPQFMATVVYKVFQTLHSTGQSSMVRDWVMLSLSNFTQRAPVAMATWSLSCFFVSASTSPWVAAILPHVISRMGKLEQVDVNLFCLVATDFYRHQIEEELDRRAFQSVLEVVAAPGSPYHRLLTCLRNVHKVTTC
Starred values were filed as active, the others as inactive; . = no result given. Cut-off read from the data, not from the text of the source: active = inhibition above about 50%; inactive = the rest.

SMILES	Pf apPOL block	mHTT-CaM PPI inh
COc1ccc(CC(=O)NC2C3CC4CC(C3)CC2C4)cc1OC (stereo not given)	-3	5
CCOC(=O)C(C)Oc1ccc2c(=O)c(Oc3ccc(OCC)cc3)coc2c1 (stereo not given)	0	-21
CCOc1cccc2sc(NC(=O)c3ccc(S(=O)(=O)N(CC)CC)cc3)nc12	-5	28
O=C(C=Cc1ccc2c(c1)OCO2)c1ccc[nH]1	-13	11
CN1C(=O)C2CCCCN2c2ccc(C(=O)N3CCC(Cc4ccccc4)CC3)cc21 (stereo not given)	2	87*
Cc1ccc2ccccc2c1C[N+](C)(C)CC#Cc1ccccc1	.	77*
COC(=O)Nc1ccc(S(=O)(=O)N2CCCC(C(F)(F)F)C2)cc1 (stereo not given)	2	-23
Cc1ccc(S(=O)(=O)N2CCC(=O)N([C@H](COCc3cccc(Cl)c3)Cc3ccccc3)CC2)cc1	-5	20
CSc1cccc(NC(=O)N2CC=C(c3cn(C)c4ncccc34)CC2)c1	-2	30
COCCNC(=O)c1cc2c(n1C)CCN(Cc1cccc(OC)c1)C2	-1	21
CC1c2cccn2CCN1C(=O)Nc1cccc(C(F)(F)F)c1 (stereo not given)	-3	21
CCCOc1ccc(C(=O)Nc2ccccc2C)cc1	90*	-7
Clc1ccccc1CN1CCc2c([nH]c3ccccc23)C1	-1	95*
CCC(=O)Nc1ccc(C(=O)Nc2cc(Cl)ccc2C(=O)O)cc1	5	-3
COCCCNC(=O)N1CCCC1c1cc(C)no1 (stereo not given)	-4	-5
CCC(Oc1ccccc1)C(=O)Nc1ccc(C)c([N+](=O)[O-])c1 (stereo not given)	-4	2
Fc1ccccc1C1C=C(c2ccc(I)cc2)Nc2ncnn21 (stereo not given)	6	-4
O=C1c2ccccc2C(=O)C1C1(C2C(=O)c3ccccc3C2=O)C(=O)Nc2ccccc21	-7	14
O=C(Nc1ccccc1Br)N1CC2CCCN2c2ccccc21 (stereo not given)	2	74*
O=c1c([N+](=O)[O-])c(Cl)c2ccccc2n1-c1ccccc1	-2	100*
CCOc1ccccc1N1CCN(S(C)(=O)=O)CC1	-1	-4
CCN(CCCNC(=O)c1cn(C)c(=O)c2c1c1ccccc1n2C)c1cccc(C)c1	-2	-1
CCC[C@H]1[C@@H](OC(=O)N2CCN(c3ccccc3)CC2)CC[C@@]23CCCN2C(=O)CCC[C@@H]13	-5	99*
Cc1ccc2nc(/C(C#N)=C/c3ccc(O)c([N+](=O)[O-])c3)[nH]c2c1	0	59*
COCCNC(=O)c1ccccc1N(Cc1ccccc1)S(=O)(=O)c1ccccc1	7	9
SMILES	Pf apPOL block	mHTT-CaM PPI inh
O=C(CNCCN1CCOCC1)Nc1sc2c(c1C(=O)Nc1ccccc1)CCC2	-1	89*
Cc1ccc(CN2CCc3nc(N4CCC(C)CC4)ncc3C2)cc1	-2	49
CCOC(=O)N1CCc2nc(NC(=O)c3nc4ccccc4s3)sc2C1	0	36
O=C(Nc1cc(F)ccc1F)c1cnn2c3c(cnc12)CCCCCC3	-1	5
Cc1cccc(N2C(=O)NC(=O)/C(=C\c3cn(CC(=O)N4CCCC4)c4ccccc34)C2=O)c1C	-6	5
Cc1cccc(-n2ncc3c(N4CCOCC4)ncnc32)c1	0	1
CCc1csc2nc(C)c(NC(=O)Cc3cccc(F)c3)c(=O)n12	2	-5
CCOc1ccc(C(=O)Nc2ccccc2CC)cc1Br	-9	-4
COc1ccc(-c2nnc(N3CCC(C(=O)NCc4ccccc4)CC3)o2)cc1	1	9
Cc1oc2cc(O)ccc2c(=O)c1-c1ccccc1	0	-3
O=C1CCC[C@@H]2[C@H](Cc3ccccc3)[C@@H](O)C[C@@H]3CCN1[C@@H]32	-9	1
COc1ccc(N2CCN(c3cc(N4CCN(C)CC4)ccc3[N+](=O)[O-])CC2)cc1	-5	54*
COc1ccc(CCNS(=O)(=O)c2ccc3[nH]c4c(c3c2)CCCC4)cc1OC	-4	47
O=C(NCC1CCCO1)c1cc(Sc2ccccc2Cl)nc2ccccc12 (stereo not given)	-3	0
O=C(Cc1c(C(=O)O)[nH]c2ccc(Cl)cc12)NC1CC1	-12	-2
O=C1CCCC2=C1C(c1cccs1)C1=C(N2)c2ccccc2C1=O (stereo not given)	2	31
COc1cccc(/C=C2/N=C(c3cccc([N+](=O)[O-])c3)OC2=O)c1OC	18	-5
CC(=O)Nc1nnc(SCc2cc(=O)c(OC(=O)c3ccco3)co2)s1	20	0
COc1ccc(OC)c(NC(=O)NC2(C(F)(F)F)Oc3ccc(Cl)cc3O2)c1 (stereo not given)	0	17
O=C1C(Nc2cccc(I)c2)=C(N2CCOCC2)C(=O)c2ccccc21	20	86*
O=C(Cc1ccc(F)cc1)Nc1nc(-c2ccccn2)cs1	-8	85*
COc1cccc(Nc2ncc3c(n2)CCN(Cc2ccc(OC(C)C)cc2)C3)c1	-1	51*
CCCn1c(C(=O)N2CCOCC2)cc2sc(C)cc21	-4	29
CN(C)c1cccc(C(=O)N2CCC(CCOc3ccccc3)CC2)c1	-2	86*
CC(=O)N1CCC(n2c(C)nc(C(=O)N3CCN(c4ccccn4)CC3)c2C)CC1	-3	-3
SMILES	Pf apPOL block	mHTT-CaM PPI inh
Cc1ccccc1NC(=O)CSc1nccn1-c1cccc(C(=O)Nc2ccccc2)c1	-7	60*
CCn1c(SCC(=O)c2ccc(Br)cc2)nnc1-c1ccc(N)cc1	-5	15
O=S(=O)(c1ccc(Cl)c(Cl)c1Cl)n1nnc2ccccc21	-4	-8
CC(C)(C)NC(=O)C=CC(=O)O	-2	-2
CCC(C)(C(=O)NC1CCCCC1)N(Cc1ccco1)C(=O)C1CCC(=O)N1 (stereo not given)	-4	2
O=C(NCc1cc(-c2ccco2)on1)c1ccc(=O)oc1	63*	14
O=C(Nc1c2c(nn1-c1ccc([N+](=O)[O-])cc1)CSC2)c1ccc(Cl)c([N+](=O)[O-])c1	-5	56*
COc1ccccc1NC(=O)c1c(NCc2ccc(OC)c(OC)c2)sc2c1CCC2	-15	27
C[C@@H](c1ccccc1)N1C[C@H](COCc2ccccc2)Oc2cc(N3CC[C@H](N(C)C)C3)ccc2S1(=O)=O	-6	100*
Cc1c(C)n(CC(O)CNC(C)c2ccccc2)c2ccccc12 (stereo not given)	-4	31
COc1ccc(-c2cnc(-c3c(O)c(C)nc4ccccc34)o2)cc1	-1	60*
O=c1c2cnn(CCO)c2ncn1Cc1ccc(Cl)cc1Cl	-22	-8
c1ccc(Nc2nc(N3CCCC3)nc(N3CCNCC3)n2)cc1	-11	10
CC1(C)CCN2CCC(C)(C)c3c(O)ccc1c32	-4	71*
Cn1nc(C(=O)NCc2ccccc2)c2c1CCN(C(=O)CC1CCCC1)C2	-3	71*
O=C(c1cccc2ccccc12)N1CCN(CC(F)(F)F)CC1	-2	-16
CC(=O)N1c2ccccc2NC2=C(C(=O)CC(c3ccc(F)cc3)C2)C1c1cccnc1 (stereo not given)	1	6
CN1CCc2cc(C(CNC(=O)c3ccccc3Br)N3CCOCC3)ccc21 (stereo not given)	-24	38
